This note sets out measurements from PubChem BioAssay (Tox21).

Results filed as inconclusive are left out. Calls of active or inactive are those of the source. Calls come from the whole dose curve; as a rule, active = well fitted activation curve with a large enough effect in the repeat runs; inconclusive = weak or mixed curves; inactive = flat fitted curve, though single readings scatter.
% is set by controls: 0 for no effect and ±100 for the full control effect.
Note: nearly all actives have a fitted effect of over 45% in size.

The first test can be described thus: A CellTox Green Cytotoxicity Assay to monitor cytotoxicity in HEK293 cells - 24 hour (AID 1224875). The note with it: CellTox Green fluorescence; series mostly up to 76.8 µM; activity change: at the top concentration. The procedure, abridged:
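Cytotoxicity was tracked continuously in HEK293 cells by a DNA-binding dye excluded from viable cells. Compounds were transferred in DMSO 5 h after seeding; fluorescence was recorded at intervals up to 40 h.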
On to `OC(c1ccccc1)(c1ccccc1)C1CCNCC1`, for which the “activity change” value was 1.46% [at 35.3 µM, hits give high values] (inactive).
Still for that read-out and setting: in the case of `COC(=O)c1c(C(F)F)nc(C(F)(F)F)c(C2=NCCS2)c1CC(C)C` it was -0.23% (inactive); in that of `O=C(CCN1CC1)OCC(CO)(COC(=O)CCN1CC1)COC(=O)CCN1CC1`, -9.09% (inactive).
Still for that read-out and setting: in the case of `CC(C)NCC(O)c1ccc(N)c(C#N)c1` (stereo not given) it was -1.02% [at 35.3 µM, hits give high values] (inactive); in that of `O=C(Nc1ccccc1)c1ccccc1I`, 0.199% (inactive); in that of `CC(=O)CCc1ccc2c(c1)OCO2`, -8.69% (inactive).
Still for that read-out and setting: in the case of `OC(Cn1cncn1)(c1ccc(F)cc1)c1ccccc1F` (stereo not given) it was -0.601% (inactive); in that of `COCC(=O)N(c1c(C)cccc1C)N1CCOC1=O`, -0.801% (inactive).
As for `O=NN1CCN(N=O)CC1`, the “activity change” value is 1.52% (inactive).
On the same count and under the same terms, the same measure for `ClCCCN1CCN(c2cccc(Cl)c2)CC1`: -8.41% [at 35.3 µM, hits give high values] (inactive).
Same read-out and setting: in the case of `N#Cc1ccncc1` it was -1.21% (inactive); in that of `Cc1cccc(C#N)c1`, -4.91% (inactive); in that of `ClCCOCOCCCl`, -4.41% (inactive).
Still for that read-out and setting: the same measure for `CCN(Cc1ccc(Cl)nc1)/C(=C/[N+](=O)[O-])NC`: 6.38% [at 35.3 µM, hits give high values] (inactive); for `CC(C)(C)NCC(O)c1cc(Cl)c(N)c(Cl)c1` (stereo not given): 16.9% [at 35.3 µM, hits give high values] (inactive); for `CCCSP(=S)(OCC)Oc1ccc(Cl)cc1Cl` (stereo not given): -3.75% (inactive).
As to `CCOP(=S)(Oc1cnc(C(C)(C)C)nc1)OC(C)C` (stereo not given), the “activity change” value is 20.4% (inactive).
On the same count and under the same terms, the same measure for `CCC(C)(C)c1cc(-n2nc3ccccc3n2)c(O)c(C(C)(C)CC)c1`: -5.56% (inactive); for `CC1(C)CON(Cc2ccccc2Cl)C1=O`: -8.37% (inactive).
Same read-out and setting: the same measure for `NC(=S)C(N)=S`: -0.762% (inactive).
Consider `C=C(C)[C@@H]1CC=C(C=O)CC1`, for which the “activity change” value was -4.84% (inactive).
On the same count and under the same terms, the same measure for `CCCCOP(=O)(O)OCCCC`: 2.04% (inactive).
The same measure, in the same setting: in the case of `NC(=O)O` it was -17% (inactive); in that of `O=[N+]([O-])c1cccc2cccnc12`, 2.43% (inactive).
On the same count and under the same terms, the same measure for `CC1=C(C(=O)O)N2C(=O)[C@@H](N)[C@H]2SC1`: -5.37% [at 15.8 µM, hits give high values] (inactive); for `Cc1cc(C)nc(Nc2ccccc2)n1`: -0.754% (inactive).
With `CCS(=O)(=O)C(C)(C)S(=O)(=O)CC`, the “activity change” value is -14.8% [at 35.3 µM, hits give high values] (inactive).
Same read-out and setting: in the case of `CNC(=O)Oc1c(C(C)(C)C)cc(C)cc1C(C)(C)C` it was 17.2% (inactive); in that of `CCOC(=O)CP(=O)(OCC)OCC`, 11.2% (inactive).
Still for that read-out and setting: in the case of `CNC(=O)Oc1ccccc1C1OCCO1` it was -0.561% (inactive); in that of `CC(=O)Nc1cc([As](=O)(O)O)ccc1O`, -10.7% [at 35.3 µM, hits give high values] (inactive).
Same read-out and setting: in the case of `ClC(Br)Br` it was 1.18% (inactive); in that of `OC(c1ccc(F)cc1)(c1cncnc1)c1ccccc1Cl` (stereo not given), -0.48% (inactive).
`C[N+](C)=CCl`: the “activity change” value is 1.67% (inactive).
Same read-out and setting: the same measure for `CCC1(c2ccccc2)C(=O)NC(=O)NC1=O`: 16.9% (inactive).
On the same count and under the same terms, in the case of `CC(Cl)(Cl)[N+](=O)[O-]` it was -0.835% (inactive).
The same measure, in the same setting: in the case of `CCOP(=O)(OCC)OP(=O)(OCC)OCC` it was 4.09% (inactive).

A short description of the next test: A CellTox Green Cytotoxicity Assay to monitor cytotoxicity in HepG2 cells - 16 hour (AID 1224876). The note with it: CellTox Green fluorescence; series mostly up to 76.8 µM; cytotoxicity increase: at the top concentration. In short, it runs like this: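 Real-time, homogeneous cytotoxicity readout: dead-cell DNA staining by CellTox Green in HepG2 monolayers, fluorescence measured at timed intervals up to 40 h of continuous compound exposure.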
Take `OC(c1ccccc1)(c1ccccc1)C1CCNCC1`: the “cytotoxicity increase” value was -13.4% [at 35.3 µM] (inactive).
As to `COC(=O)c1c(C(F)F)nc(C(F)(F)F)c(C2=NCCS2)c1CC(C)C`, the “cytotoxicity increase” value is 0.606% (inactive).
Still for that read-out and setting: in the case of `O=C(CCN1CC1)OCC(CO)(COC(=O)CCN1CC1)COC(=O)CCN1CC1` it was -17.4% (inactive); in that of `CC(C)NCC(O)c1ccc(N)c(C#N)c1` (stereo not given), 0.376% [at 35.3 µM] (inactive); in that of `O=C(Nc1ccccc1)c1ccccc1I`, -3.71% (inactive).
The same measure, in the same setting: in the case of `CC(=O)CCc1ccc2c(c1)OCO2` it was -12.5% (inactive); in that of `OC(Cn1cncn1)(c1ccc(F)cc1)c1ccccc1F` (stereo not given), -10.8% (inactive); in that of `COCC(=O)N(c1c(C)cccc1C)N1CCOC1=O`, -0.292% (inactive).
In the case of `O=NN1CCN(N=O)CC1`, the “cytotoxicity increase” value was 1.79% (inactive).
On the same count and under the same terms, in the case of `ClCCCN1CCN(c2cccc(Cl)c2)CC1` it was -2.26% [at 35.3 µM] (inactive); in that of `N#Cc1ccncc1`, -7.98% (inactive); in that of `Cc1cccc(C#N)c1`, -4.67% (inactive).
On the same count and under the same terms, in the case of `ClCCOCOCCCl` it was -0.321% (inactive).
Still for that read-out and setting: in the case of `CCN(Cc1ccc(Cl)nc1)/C(=C/[N+](=O)[O-])NC` it was -15.9% [at 35.3 µM] (inactive); in that of `CC(C)(C)NCC(O)c1cc(Cl)c(N)c(Cl)c1` (stereo not given), 9.28% [at 35.3 µM] (inactive); in that of `CCCSP(=S)(OCC)Oc1ccc(Cl)cc1Cl` (stereo not given), -4.69% (inactive).
Consider `CCOP(=S)(Oc1cnc(C(C)(C)C)nc1)OC(C)C` (stereo not given), for which the “cytotoxicity increase” value was 8.11% (inactive).
The same measure, in the same setting: the same measure for `CCC(C)(C)c1cc(-n2nc3ccccc3n2)c(O)c(C(C)(C)CC)c1`: -15.9% (inactive).
